The list is not random: actives were taken first. Their share in the collection is about 7.3%.
Gal4-VP16 FLuc – counter-screen for ROR gamma inhibitors: Gal4-VP16 reporter. AID 2546. Drosophila S2 Gal4-VP16 UAS-luciferase, luminescence, 20 h. actives 3.5% (n = 310,000). Potency, µM (highest dose often 53.6 µM), without a hit: top-dose activity, negative = inhibition, usual class: inhibitors;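 note: Gal4-VP16 expression switched on by copper sulfate through the metallothionein promoter; nearly all actives have a fitted effect of over 50% in size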
Tau fibril FP – blocks human tau fibril formation measured by polarization | Potency, µM (titrated, usually from 57.7 µM), for the others: at the top dose activity, negative = inhibition, usual class: inhibitors | actives 0.39% (n = 280,000) | K18 P301L tau heparin fibrillization, Alexa594 FP, 6 h | AID 1468; note: nearly all actives have a fitted effect of over 55% in size
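K18 P301L tau (15 uM unlabeled/0.24 uM Alexa 594-labeled, final) + compound + heparin 20 uM final; 100 mM NaOAc pH 7; 6 hr 37 C; ThT 30 uM final added, 1 hr RT; FP ex 555/em 632 nm.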
Tau fibril ThT – tau fibrillization inhibition (ThT binding). Potency, µM (doses to about 57.4 µM), for the others: at the highest dose activity, negative = inhibition, hits mostly inhibitors. actives 2.1% (n = 270,000). P10636. recombinant tau K18 P301L, heparin-induced fibrillization, ThT fluorescence; note: nearly all actives have a fitted effect of over 55% in size
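Recombinant human tau K18 fragment […] carrying P301L, 15 uM unlabeled plus 0.24 uM Alexa 594-labeled, was fibrillized with 20 uM heparin in 100 mM sodium acetate pH 7 for 6 hr at 37 C; 30 uM ThT fluorescence read after 1 hr.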
RORg inh – ROR gamma (mouse) transcription inhibition. P51450. Drosophila S2 Gal4-RORgamma UAS-luciferase reporter, 20 h. Potency, µM (top dose mostly 53.6 µM), without a hit: at the highest dose activity change, negative = inhibition, actives largely listed as inhibitors. actives 5.4% (n = 310,000). AID 2551; note: nearly all actives have a fitted effect of over 60% in size
Target sequence (P51450 whole entry, looked up, the tested form may be a part): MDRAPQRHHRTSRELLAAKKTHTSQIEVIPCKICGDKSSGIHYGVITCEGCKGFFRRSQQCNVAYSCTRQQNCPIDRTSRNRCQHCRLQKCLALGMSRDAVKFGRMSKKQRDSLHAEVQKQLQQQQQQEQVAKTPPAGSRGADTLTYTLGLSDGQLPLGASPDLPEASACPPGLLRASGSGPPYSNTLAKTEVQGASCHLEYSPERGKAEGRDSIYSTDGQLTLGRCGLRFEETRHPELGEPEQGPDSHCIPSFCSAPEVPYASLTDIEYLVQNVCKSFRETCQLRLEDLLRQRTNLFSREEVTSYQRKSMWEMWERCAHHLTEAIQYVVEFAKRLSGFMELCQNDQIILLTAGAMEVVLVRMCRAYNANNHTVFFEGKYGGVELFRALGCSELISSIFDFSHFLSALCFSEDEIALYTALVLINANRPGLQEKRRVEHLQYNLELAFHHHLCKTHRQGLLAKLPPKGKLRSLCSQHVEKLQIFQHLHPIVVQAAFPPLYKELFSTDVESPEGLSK
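ROR gamma transcriptional activity was tracked as Gal4-UAS luciferase output in stably transfected Drosophila Schneider cells, with compound added 1 hr before 700 uM copper sulfate induction and a 20 hr ambient-temperature incubation.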
Tau fluor counter – counter-screen for tau fibril formation inhibitors. tau K18 P301L (four-repeat tau fragment) Alexa594 fluorescence, heparin fibrillization. actives 0.93% (n = 280,000). AID 1463. Potency, µM (top dose mostly 57.7 µM), inactives show at the highest dose activity change, negative = decrease; note: nearly all actives have a fitted effect of over 55% in size
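Human K18 P301L tau (15 uM unlabeled plus 0.24 uM Alexa 594-labeled, final) in 100 mM sodium acetate pH 7 was mixed with compound and 20 uM heparin and incubated 6 hr at 37 C.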
An asterisk follows results filed as active; ? = inconclusive; / = no result shown; [ ] = remark or other dose. Calls come from the whole dose curve; as a rule, active = well fitted curve in the direction sought with a large enough effect; inconclusive = small, poorly fitted or top-dose-only effect, or another doubt; inactive = no such curve, though single readings can be large; an effect the other way counts as inactive or inconclusive. % is set by controls: 0 for no effect and ±100 for the full control effect; potency is the fitted concentration of half-maximal effect.

SMILES	Gal4-VP16 FLuc	Tau fibril FP	Tau fibril ThT	RORg inh	Tau fluor counter
CCN1CCN(Cc2c(C(=O)N/N=C(\C)c3ccc(Cl)c(Cl)c3)nnn2-c2nonc2N)CC1	5%	/	/	-3%	/
CCc1cccc(NC(c2nnc(-c3ccccc3)o2)c2ccc(F)cc2Cl)c1 (configuration not stated)	/	-2%	-4%	/	-19%
O=C1CC(c2ccccc2)Cc2[nH]c(=O)c(-c3nc(-c4ccc(Cl)cc4)cs3)cc21 (configuration not stated)	/	-5%	-9%	/	-20%
COC(C(=O)Nc1ccc(Cl)cc1C)c1ccccc1 (configuration not stated)	1%	4%	-4%	-2%	2%
Oc1ccc(/C=N/NC(=S)NCc2ccco2)cc1	-10%	2%	-16%	11µM*	-14%
CCOC(=O)N1CCC(=NNc2ccc(S(N)(=O)=O)cc2[N+](=O)[O-])CC1	-15%	2%	5µM*	13%	-8%
CC(C)(C)c1ccc(-c2nnc(NC(=O)c3ccccc3)s2)cc1	?	1%	-11%	7.9µM*	-8%
Cc1ccc(N=Nc2ccc3ccccc3c2O)cc1	?	/	/	-2%[1.91 µM]	/
COc1ccc(NC(=S)N2CCN(Cc3ccccc3)CC2)cc1	16%[10 µM]	12%	-12%	11µM*	-9%
Cc1nc2cc(-c3ccccc3)sc2c(=O)n1N	1.6µM*	-8%	-13%	0.71µM*	-7%
COC(=O)c1cc2sccc2n1Cc1nc(-c2cccc(Br)c2)oc1C	/	0%	-4%	/	-14%
O=C(NC(=S)NNC(=O)c1ccco1)c1ccc(F)cc1	?	/	/	11µM*	/
CCOC(=O)c1c(Nc2ccccc2)sc(/C=C2\C=Nc3ccccc32)c1O	0%	0%	-14%	15%	?
COc1ccc(/C=C/c2nc3ccccc3n2C)cc1	?	0%	?	2µM*	-21%
COC(=O)[C@H]1[C@H]2C[C@@H]3c4[nH]c5ccccc5c4CCN3C[C@H]2C[C@@H](OC(=O)c2cc(OC)c(OC)c(OC)c2)[C@@H]1OC	?	/	/	7.1µM*	/
CCN(CC)c1ccc(/C=N\NC(N)=O)cc1	8%	12%	?	?	-8%
CCOc1ccc(-c2nc3c(C#N)c[nH]n3c2NC2CCCCC2)cc1	/	0%	-4%	/	-6%
O=[N+]([O-])c1nn(-c2ccc3c(c2)OCCO3)n(O)c1=Nc1ccccc1	?	3%	4%	14%[10 µM]	0%
COCCNC(=S)N/N=C(\C)c1cccc(OC)c1	?	1%	5%	4µM*	3%
COc1ccccc1/C=N/NC(=O)COCC(=O)N/N=C/c1ccccc1OC	-5%	4%	2%	-3%	-3%
Cc1cc(Cl)ccc1NC(=O)Cn1nnc2sc(-c3ccccc3)cc2c1=O	/	-7%	-11%	/	-15%
COc1ccc(NC(=O)c2ccccn2)cc1	11µM*	0%	?	7.9µM*	-16%
Cc1ccc(NC(=O)CSc2nc3c(oc4ccccc43)c(=O)n2Cc2ccco2)cc1F	/	-7%	1%	/	-11%
Cc1cccc(NC(=O)c2nc[nH]c2C(=O)N[C@@H](CC(C)C)C(=O)OC(C)(C)C)c1	10µM*	13µM*	8%	5.6µM*	?
O=C(COc1ccc(Cl)cc1)OCc1csc(Nc2ccccc2)n1	19%	11%	?	-14%	14µM*[quencher]
SMILES	Gal4-VP16 FLuc	Tau fibril FP	Tau fibril ThT	RORg inh	Tau fluor counter
COc1ccc(C(=O)CC(=O)C(=O)Nc2cccc(F)c2)cc1	7.1µM*	/	/	7.1µM*	/
C=CCN1C(=O)C(Cc2ccc(C)cc2)S/C1=N/N=C/c1ccco1 (configuration not stated)	-8%[0.365 µM]	-5%	-3%	-5%	-11%
CCOc1ccc(CNC(=O)CCc2c(C)nn(-c3ccc(N4CCOCC4)nn3)c2C)cc1	/	6%	2%	/	11%
CCNC(=S)N/N=C/c1cccc(OCc2c(F)cccc2Cl)c1	0.71µM*	2%	0%	0.71µM*	-4%
CCOc1ccc(NC(=O)CSc2nnc(-c3ccc(C)cc3)c(-c3ccc(C)cc3)n2)cc1	/	?	?	/	-29%
CCOc1ccc(NC(=S)N(Cc2ccc(Cl)cc2)Cc2ccco2)cc1	?	5%	-10%	13µM*	?
O=C(NC(=S)NCc1ccccc1)c1cccs1	7.9µM*	/	/	5µM*	/

From PubChem BioAssay
